Measurements published in the supplement of paper PMC7411054.

Experiments:
Experiment in all cases: lowest phenotypically active concentration; higher = less potent
Details in all cases: treatment time: 24 h
[1] = test system: HepG2-ACTB-RAB5A
In short: (§1)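 Cells from fifteen gene-edited reporter lines (A549, HepG2 and WPMY1) were treated for 24 h at 0.3, 1, 3 or 9 µM and imaged live, four wells per condition. Features were normalised per well to solvent control wells. A condition deviated if ≥3 of 4 wells passed the 95th percentile of control Euclidean distances and was reproducible if its median replicate Pearson correlation beat the 95th percentile of non-replicates; phenotypic activity needed both.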

[2] = test system: HepG2-CANX-COX4
In short: as §1

[3] = test system: HepG2-GM130-SQSTM1
In short: as §1

[4] = test system: HepG2-TP53BP1-CLTA
In short: as §1

[5] = test system: HepG2-TUBA1B-RELA
In short: as §1

[6] = test system: WPMY1-ACTB-RAB5A
In short: as §1

[7] = test system: WPMY1-CANX-COX4
In short: as §1

[8] = test system: WPMY1-GM130-SQSTM1
In short: as §1

[9] = test system: WPMY1-TP53BP1-CLTA
In short: as §1

Measured: lowest phenotypically active concentration

COc1cc(C[C@H]2C(=O)OC[C@@H]2Cc2ccc(OC)c(OC)c2)ccc1O [Arctigenin]
1 µM: [4] | [5]
9 µM: [1] | [2] | [3]

COc1cc2ncnc(Nc3ccc(O)c(Br)c3)c2cc1OC
9 µM: [2] | [3]
3 µM: all other assays above
